Results on eight compounds are retold here after PubChem BioAssay.

Entries with a potency or affinity are not part of this list. Activity calls are given as the source filed them. How the calls were made is not given here.

System in the first test: not listed separately
Nature of the test: HepG2 cell cytotoxicity, dose response, cytotoxicity control, plate reader, cherry-pick, antagonist series (AID 743416). The settings on record: series mostly up to 26 µM.
Consider `CC(C)(C)n1cc(C(=O)c2ccc3ccccc3c2O)cn1`, for which the outcome was inactive.
Still for that read-out and setting: the same measure for `CNC(=O)Oc1cccc(-c2cn3cc(Cl)ccc3n2)c1`: “inactive”; for `Clc1cccc(N2Cc3cc(-c4ccccc4)ccc3-n3nncc3C2)c1`: “inactive”.
Turning to `O=c1[nH]c2ccccc2n1C1CCN(C(c2ccccc2OC(F)(F)F)c2nnnn2Cc2ccccc2)CC1` (stereo not given), the compound was classed as inactive.
On the same count and under the same terms, under `COc1cccc(-c2nc3ccc(N4CCN(C)CC4)cc3[nH]2)c1` stands “inactive”; under `COc1cc2c(cc1OC)CN(c1ccc([N+](=O)[O-])c(C(F)(F)F)c1)CC2`, “inactive”.
Take `O=C(O)c1nn(Cc2ccc(Cl)cc2Cl)c2ccccc12`: the outcome was inactive.

The target of another test is Melanocortin receptor 4 (Homo sapiens) (UniProt P32245). Nature of the test: MC4R antagonists, dose response, counter-screen for LGR2 antagonist project, cell-based, plate reader, cherry pick (AID 743444). The settings on record: MC4R-expressing cells, antagonist mode; series mostly up to 35 µM.
As for `O=c1c2ccccc2nc(/C=C/c2ccc([N+](=O)[O-])o2)n1-c1ccc(O)cc1`, the outcome was inactive.
Same read-out and setting: under `COc1cc2c(cc1OC)CN(c1ccc([N+](=O)[O-])c(C(F)(F)F)c1)CC2` stands “inactive”; under `O=C(O)c1nn(Cc2ccc(Cl)cc2Cl)c2ccccc12`, “inactive”.
